# Laboratory results taken from PubChem BioAssay (NCATS).
# Where “and” joins values, the source holds several entries; their conditions need not be identical. Equal entries are not always repeated. Inconclusive results are not listed. Some compounds were tested as several samples or in several runs, with calls that do not always agree. Calls of active or inactive are those of the source. Unless noted, calls come from the whole dose curve; as a rule, active = well fitted curve in the direction sought with a large enough effect; inconclusive = small, poorly fitted or top-dose-only effect, or another doubt; inactive = no such curve, though single readings can be large; an effect the other way counts as inactive or inconclusive.
# Legend:
# [1] = Primary qHTS for small molecule stabilizers of the endoplasmic reticulum resident proteome: Secreted ER Calcium Modulated Protein (SERCaMP) assay (AID 1508630); for activity change, negative = inhibition: % is set by controls: 0 for no effect and ±100 for the full control effect
# How it was run: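 The SH-SY5Y reporter protocol was run at 3 concentrations up to 38.3 uM (primary) or 11 concentrations (follow-up): 16 h compound, 100 nM thapsigargin for 4 h, then extracellular luciferase luminescence.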
# [2] = Primary qHTS for inhibitors of nuclear receptor binding SET domain protein 2 (NSD2) in an isogenic RCH-ACV NSD2 p.E1099K mutant (9B) (AID 1645876); note: nearly all actives have a fitted effect of over 70% in size; for activity change, negative = viability loss: % is set by controls: 0 for no effect and ±100 for the full control effect
# [3] = target: Cytochrome P450 2C9 (Homo sapiens) (UniProt P11712); assay: Cytochrome P450 family 2 subfamily C member 9 (CYP2C9) small molecule antagonists: luciferase biochemical (cell-free) qHTS assay (AID 1645842; active = well fitted curve in the direction sought with a large enough effect in the repeat runs; an effect the other way counts as inactive or inconclusive; note: nearly all actives have a fitted effect of over 55% in size; for activity change, negative = inhibition: % is set by controls: 0 for no effect and ±100 for the full control effect)
# How it was run: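 P450-Glo CYP2C9 system: proluciferin substrate with enzyme in mix containing 0.4% BSA, 10 min at room temperature, then NADPH regeneration solution added and incubated 1 h at 37C. Detection reagent stopped reaction; luminescence read after 20 min as RLU.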
# [4] = Primary qHTS for inhibitors of nuclear receptor binding SET domain protein 2 (NSD2) in an RCH-ACV wild type WT cells (2C) (AID 1645877); note: nearly all actives have a fitted effect of over 70% in size
# [5] = target: Catechol O-methyltransferase (Homo sapiens) (UniProt P21964); assay: Confirmatory Screen for Target Class Profiling of Small Molecule Inhibitors of Methyltransferases (AID 1745852; calls by dose curve; for activity change, negative = inhibition: % is set by controls: 0 for no effect and ±100 for the full control effect); conditions: MTase-Glo luminescence, SAH detection, recombinant enzyme; measured here: COMT max response; stronger effect = lower value
# [6] = target: Guanidinoacetate N-methyltransferase (Homo sapiens) (UniProt Q14353); assay: as above; conditions: MTase-Glo luminescence, SAH detection, recombinant enzyme; activity change, negative = inhibition: at 57.3 µM (top of the series)
# [7] = target: Nicotinamide N-methyltransferase (Homo sapiens) (UniProt P40261); assay: as above; conditions: MTase-Glo luminescence, SAH detection, recombinant enzyme; measured here: NNMT max response; stronger effect = lower value
# [8] = target: Phenylethanolamine N-methyltransferase (Homo sapiens) (UniProt P11086); assay: as above; conditions: MTase-Glo luminescence, SAH detection, recombinant enzyme; measured here: PNMT max response; stronger effect = lower value
# [9] = target: Cytochrome P450 2D6 (Homo sapiens) (UniProt P10635); assay: Cytochrome P450 family 2 subfamily D member 6 (CYP2D6) small molecule antagonists: luciferase biochemical (cell-free) qHTS assay (AID 1645840; active = well fitted curve in the direction sought with a large enough effect in the repeat runs; an effect the other way counts as inactive or inconclusive; note: nearly all actives have a fitted effect of over 55% in size)
# How it was run: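 P450-Glo CYP2D6 system: proluciferin substrate converted by enzyme to luciferin, read by luminescence proportional to activity. Enzyme-substrate mix with compound 10 min at room temperature, then NADPH regeneration 1 h before detection reagent.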
# Potency is the fitted concentration of half-maximal effect.
# Cytochrome P450 2C9 (Homo sapiens), sequence (P11712 whole entry, looked up): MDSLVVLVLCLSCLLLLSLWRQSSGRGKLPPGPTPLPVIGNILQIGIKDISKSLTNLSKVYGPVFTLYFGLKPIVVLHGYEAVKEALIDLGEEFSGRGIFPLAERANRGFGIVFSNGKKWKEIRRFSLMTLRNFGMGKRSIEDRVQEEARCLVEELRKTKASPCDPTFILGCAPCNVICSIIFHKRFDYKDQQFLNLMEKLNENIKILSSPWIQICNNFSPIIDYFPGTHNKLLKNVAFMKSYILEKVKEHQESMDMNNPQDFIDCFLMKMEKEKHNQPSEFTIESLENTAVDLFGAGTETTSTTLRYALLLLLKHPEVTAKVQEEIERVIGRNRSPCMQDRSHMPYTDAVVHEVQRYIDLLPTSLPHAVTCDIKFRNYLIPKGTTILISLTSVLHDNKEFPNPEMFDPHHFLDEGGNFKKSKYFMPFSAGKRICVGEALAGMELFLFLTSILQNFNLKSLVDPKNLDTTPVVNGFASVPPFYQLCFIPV
# Catechol O-methyltransferase (Homo sapiens), sequence (P21964 whole entry, looked up): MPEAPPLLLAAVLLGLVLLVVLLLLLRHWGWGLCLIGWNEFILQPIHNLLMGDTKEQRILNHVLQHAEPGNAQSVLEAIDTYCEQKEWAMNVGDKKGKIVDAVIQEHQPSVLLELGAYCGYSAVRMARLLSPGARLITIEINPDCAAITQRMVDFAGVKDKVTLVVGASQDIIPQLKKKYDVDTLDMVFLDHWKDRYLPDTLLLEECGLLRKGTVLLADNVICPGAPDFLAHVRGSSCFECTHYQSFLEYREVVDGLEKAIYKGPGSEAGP
# Nicotinamide N-methyltransferase (Homo sapiens), sequence (P40261 whole entry, looked up): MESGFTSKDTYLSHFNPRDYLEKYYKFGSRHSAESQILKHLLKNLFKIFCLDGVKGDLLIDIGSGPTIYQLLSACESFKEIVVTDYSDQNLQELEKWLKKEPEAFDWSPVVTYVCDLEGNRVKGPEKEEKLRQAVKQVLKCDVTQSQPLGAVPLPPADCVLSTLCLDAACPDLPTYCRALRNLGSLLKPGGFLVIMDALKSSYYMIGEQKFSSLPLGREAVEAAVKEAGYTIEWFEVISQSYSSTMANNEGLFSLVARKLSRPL
# Phenylethanolamine N-methyltransferase (Homo sapiens), sequence (P11086 whole entry, looked up): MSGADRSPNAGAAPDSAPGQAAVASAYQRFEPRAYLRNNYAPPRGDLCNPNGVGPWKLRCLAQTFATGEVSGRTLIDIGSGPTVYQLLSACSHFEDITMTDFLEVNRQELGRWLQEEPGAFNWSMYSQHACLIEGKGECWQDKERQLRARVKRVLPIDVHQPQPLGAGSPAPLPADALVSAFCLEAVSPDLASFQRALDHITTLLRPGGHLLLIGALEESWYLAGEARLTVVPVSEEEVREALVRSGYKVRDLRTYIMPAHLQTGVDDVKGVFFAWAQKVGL
# Cytochrome P450 2D6 (Homo sapiens), sequence (P10635 whole entry, looked up): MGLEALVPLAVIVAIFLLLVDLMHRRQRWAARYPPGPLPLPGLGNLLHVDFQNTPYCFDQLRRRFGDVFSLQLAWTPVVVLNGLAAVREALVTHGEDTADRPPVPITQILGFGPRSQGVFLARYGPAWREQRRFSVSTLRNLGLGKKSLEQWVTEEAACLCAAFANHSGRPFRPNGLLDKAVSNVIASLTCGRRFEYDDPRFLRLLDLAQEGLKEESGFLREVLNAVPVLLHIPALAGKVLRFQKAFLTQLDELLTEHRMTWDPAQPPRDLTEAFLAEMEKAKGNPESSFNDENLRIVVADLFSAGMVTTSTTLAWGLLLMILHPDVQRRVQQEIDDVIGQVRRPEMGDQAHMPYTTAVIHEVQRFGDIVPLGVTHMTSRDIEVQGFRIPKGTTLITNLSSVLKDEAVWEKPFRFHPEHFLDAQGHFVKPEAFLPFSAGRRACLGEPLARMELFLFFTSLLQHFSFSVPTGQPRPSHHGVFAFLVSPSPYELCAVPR
smiles,measurement,setting,value
Cc1ccc(C(=O)N(CCCN)[C@@H](c2oc3cc(Cl)ccc3c(=O)c2Cc2ccccc2)C(C)C)cc1,Potency,[1],inactive
same,Potency,[2],0.0332 µM (active)
CN1CCN(c2cccc(Nc3nc4c(-c5ccc(S(C)(=O)=O)cc5)cccn4n3)c2)CC1,Potency,[1],inactive
same,Potency,[3],12 µM (active)
same,Potency,[2],2.06 µM (active) and 5.9 µM (active)
CNC(=O)c1ccc2c(C(=Nc3cccc(CN(C)C)c3)c3ccccc3)c(O)[nH]c2c1,Potency,[1],inactive
same,Potency,[3],inactive
same,Potency,[2],16.3 µM (active) and 13.2 µM (active)
same,Potency,[4],16600 nM (active)
same,activity,[5],-17.1%
same,"activity change, negative = inhibition",[6],-9.55%
same,activity,[7],-21.7%
same,activity,[8],-16.3%
Cc1ccc(NC(=O)c2cccc(N(C)C)c2)cc1NC(=O)c1ccc(O)cc1,Potency,[1],inactive
same,Potency,[3],7.56 µM (active)
CCOC(=O)[C@@H](N)CCC(=O)N[C@@H](CSCc1ccccc1)C(=O)N[C@@H](C(=O)OCC)c1ccccc1,Potency,[1],inactive
same,Potency,[2],20.9 µM (active)
CC1(COc2ccc3c(c2)ncn3-c2ccc3cccc(N4CCC(N)CC4)c3n2)COC1,Potency,[1],inactive
same,Potency,[9],15.1 µM (active)
same,Potency,[2],1.83 µM (active) and 1.32 µM (active)
same,Potency,[4],2.05 µM (active) and 1.86 µM (active)
same,activity,[5],-30.2%
same,Potency,[6],42.9 µM (active)
same,activity,[7],-29.9%
same,activity,[8],-30.6%
COC1CCC(C(=O)c2ccc3nc4c(cc3c2)CCCO4)CC1 (stereo not given),Potency,[1],inactive
same,Potency,[2],inactive
CCCCOCCOc1nc(-c2ccc(C(=O)O)c(F)c2)sc1C,Potency,[1],inactive
same,Potency,[2],inactive
O=C(c1ccc(C(=O)N2CCC(N3CCCC3)CC2)c(Nc2ccccc2)c1)N1CCC(N2CCCC2)CC1,Potency,[1],inactive
same,Potency,[3],inactive
same,Potency,[2],inactive
same,Potency,[4],inactive
COc1cc2c(cc1OC)CC(=O)N(CCCN(C)C[C@H]1Cc3cc(OC)c(OC)cc31)CC2,Potency,[1],inactive
same,Potency,[2],inactive
N#CC(c1ccc(Cl)cc1)c1c(Cl)cc(-n2ncc(=O)[nH]c2=O)cc1Cl (stereo not given),Potency,[1],inactive
same,Potency,[3],19 µM (active)
same,Potency,[4],inactive
CNc1nc(Nc2ccc(C(=O)N3CCOCC3)cc2OC)ncc1Cl,Potency,[1],inactive
same,Potency,[3],inactive
CN(C)c1ccccc1CN1CCCN(Cc2ccccc2N(C)C)C1c1ccncc1,Potency,[1],inactive
same,Potency,[2],14.8 µM (active)
COc1cc2nccc(Oc3ccc(NC(=O)Nc4cc(C)on4)c(Cl)c3)c2cc1OC,Potency,[1],inactive
same,Potency,[3],19 µM (active)
same,Potency,[2],649 nM (active) and 3.72 µM (active)
same,Potency,[4],728 nM (active) and 4.17 µM (active)
CN[C@@H](C)[C@H]1[C@H](O)C[C@@]2(C)[C@@H]3CC[C@H]4C(C)(C)[C@@H](NC)CC[C@@]45C[C@@]35CC[C@]12C,Potency,[1],inactive
same,"activity change, negative = viability loss",[2],5.77% [at 9.23 µM] (inactive)
same,"activity change, negative = cell killing",[4],-13.6% [at 9.23 µM] (inactive)
CN[C@@H]1CN(c2ccc3c(=O)c(C(=O)O)cn(-c4nccs4)c3n2)C[C@@H]1OC,Potency,[1],inactive
same,Potency,[2],0.102 µM (active)
same,Potency,[4],64.5 nM (active)
N#CC1(c2cccc(C(=O)Nc3cc(Oc4ccc5nc(NC(=O)C6CC6)sc5n4)ccc3F)c2Cl)CC1,Potency,[1],inactive
same,Potency,[2],1.83 µM (active) and inactive
same,Potency,[4],3.65 µM (active) and inactive
Cc1nc(NC(=O)N2CCC[C@@H]2C(N)=O)sc1-c1csc(C(C)(C)C)n1,Potency,[1],inactive
same,Potency,[2],7.31 µM (active)
CN(C(Cc1ccc(OS(=O)(=O)c2cccc3cnccc23)cc1)C(=O)N1CCN(c2ccccc2)CC1)S(=O)(=O)c1cccc2cnccc12 (stereo not given),Potency,[1],11.9 µM (active)
same,Potency,[2],7.31 µM (active)
COC(=O)Nc1ccc(-c2nc(N3CCOCC3)c3cnn(C4CCN(C(=O)OC)CC4)c3n2)cc1,Potency,[1],inactive
same,Potency,[2],1.05 µM (active)
same,Potency,[4],742 nM (active)
CC(NCCc1ccc(O)cc1)C(O)c1ccc(O)cc1 (stereo not given),Potency,[1],inactive
same,Potency,[2],inactive
same,Potency,[4],inactive
